This passage reports growth results from PubChem BioAssay (NCI).

About 83,000 compounds went through this panel and 20% of them were active in at least one assay; those are over-represented in the sample as a whole.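 Percent growth is the endpoint: 0 to 100 indicates growth inhibition (40 means 60% inhibition), 0 means no net growth, and negative values indicate cell death.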 A number with no mark means an inactive call. Activity calls are given as the source filed them. How the source made its calls: active means growth percent below 10; inactive means the rest.

Assay in all cases: NCI-60 one-dose screen, 48 h (100 = growth as untreated, 0 = no growth, -100 = all killed)
One assay has as its system HCT-15 colon. To be noted: 10 µM unless noted.
The subject of another assay is HT29 colon. To be noted: 10 µM unless noted.
The test system of a further assay is SNB-75 CNS. To be noted: 10 µM unless noted.
The next assay concerns SNB-19 CNS. To be noted: 10 µM unless noted.
For another assay, the system named is U251 CNS. To be noted: 10 µM unless noted.
For a further assay, the system named is PC-3 prostate. To be noted: 10 µM unless noted.
A further assay has as its system SK-MEL-5 melanoma. To be noted: 10 µM unless noted.
Another assay concerns UACC-62 melanoma. To be noted: 10 µM unless noted.
The next assay concerns LOX IMVI melanoma. To be noted: 10 µM unless noted.
In the next assay the test system is SK-MEL-28 melanoma. To be noted: 10 µM unless noted.
The test system of a further assay is SK-MEL-2 melanoma. To be noted: 10 µM.
A further assay concerns EKVX NSCLC. To be noted: 10 µM unless noted.
The next assay has as its system SN12C renal. To be noted: 10 µM unless noted.
The subject of a further assay is UO-31 renal. To be noted: 10 µM unless noted.
In a further assay the test system is TK-10 renal. To be noted: 10 µM unless noted.
Another assay relates to ACHN renal. To be noted: 10 µM unless noted.
A further assay concerns CAKI-1 renal. To be noted: 10 µM unless noted.
A further assay has as its system A498 renal. To be noted: 10 µM unless noted.
The test system of a further assay is CCRF-CEM leukemia. To be noted: 10 µM unless noted.
The test system of the next assay is MOLT-4 leukemia. To be noted: 10 µM unless noted.

As to `CCc1nc2cc(/C=C/C(=O)NO)c(F)cc2c(=O)n1CCc1ccccc1`, the growth was 25.9% with HCT-15 colon; 13.2% in the assay with HT29 colon; 29.3% with SNB-75 CNS; 19.7% in the assay on SNB-19 CNS; 1.61% (active) in the assay with U251 CNS; 16.9% in the assay with PC-3 prostate. The growth in the assay with SK-MEL-5 melanoma is -10.1% (active); in the assay with UACC-62 melanoma, -33.5% (active); with LOX IMVI melanoma it was -57.8% (active); in the assay with SK-MEL-28 melanoma, 20.3%; in the assay on SK-MEL-2 melanoma it was 35%; with EKVX NSCLC, 20.6%. Moreover, the growth in the assay on SN12C renal was 3.45% (active); in the assay on UO-31 renal it was -28.7% (active); in the assay on TK-10 renal it was -5.84% (active); in the assay with ACHN renal it was 1.28% (active); in the assay with CAKI-1 renal, -1.21% (active); in the assay with A498 renal, -16.5% (active). The values for the growth in the assay with CCRF-CEM leukemia and in the assay on MOLT-4 leukemia were 2.77% (active) and -2.57% (active), respectively.

Turning to `NC(=O)N1N=C(c2ccc(Cl)cc2)CC1c1cn(-c2ccccc2)nc1-c1ccc(Cl)cc1` (stereo unspecified), the growth was 72% with HCT-15 colon; 51.1% in the assay on HT29 colon; -10.5% (active) in the assay on SNB-75 CNS; 44% in the assay with SNB-19 CNS; 46% with U251 CNS; 52.8% in the assay on PC-3 prostate. Also, the growth is 79% in the assay with SK-MEL-5 melanoma; 61.7% with UACC-62 melanoma; 55.9% with LOX IMVI melanoma; 78.4% in the assay on SK-MEL-28 melanoma; 74.3% in the assay on SK-MEL-2 melanoma; 58.1% in the assay with EKVX NSCLC. The growth in the assay on SN12C renal was 61.9%; in the assay with UO-31 renal, 21.5%; in the assay with TK-10 renal, 43.2%; in the assay with ACHN renal, 26.1%; in the assay on CAKI-1 renal, 67.7%; in the assay on A498 renal, 71.1%. Further, the growth in the assay on CCRF-CEM leukemia is 85.2%; with MOLT-4 leukemia it was 62.9%.

As to `COc1ccc(-c2nocc2-c2cc(OC)c(OC)c(OC)c2)cc1`, the growth was 9.74% (active) in the assay with HCT-15 colon; 0.361% (active) in the assay with HT29 colon; 32.8% in the assay with SNB-75 CNS; 34.9% with SNB-19 CNS; 19.1% in the assay on U251 CNS; 29% with PC-3 prostate. The growth in the assay with SK-MEL-5 melanoma was 7.25% (active); in the assay with UACC-62 melanoma it was 13%; in the assay on LOX IMVI melanoma, 43.5%; in the assay with SK-MEL-28 melanoma, 49.8%; in the assay on SK-MEL-2 melanoma, 41.5%; in the assay with EKVX NSCLC, 54.2%. In addition, the growth in the assay with SN12C renal is 50%; with UO-31 renal, 36.3%; in the assay with TK-10 renal, 67.3%; in the assay with ACHN renal it was 39.6%; in the assay on CAKI-1 renal it was 31.2%; with CCRF-CEM leukemia, 22.7%.

Consider `CC(C)n1c(NCCc2ccc(O)c(O)c2)nc2c1c(=O)n(C)c(=O)n2C`, for which the growth in the assay on HCT-15 colon was 98.8%; with HT29 colon, 98.1%; in the assay on SNB-75 CNS, 80.2%; in the assay with SNB-19 CNS, 101%; in the assay with U251 CNS, 97.5%; in the assay with PC-3 prostate it was 89.3%. In addition, the growth is 92.8% with SK-MEL-5 melanoma; 94.4% in the assay on UACC-62 melanoma; 95.2% in the assay with LOX IMVI melanoma; 102% in the assay with SK-MEL-28 melanoma; 107% with SK-MEL-2 melanoma; 101% in the assay with EKVX NSCLC. The growth is 98.4% in the assay on SN12C renal; 87.3% in the assay on UO-31 renal; 84.6% with TK-10 renal; 99.3% with ACHN renal; 88.1% in the assay on CAKI-1 renal; 99.6% in the assay on CCRF-CEM leukemia. Also, in the assay on MOLT-4 leukemia, the growth is 105%.

In the case of `COc1cnc2c(c1)C(=O)c1c-2n(CCCNC2=NCCS2)c(=O)c2cc(Cl)ccc12`, the growth is -69.2% (active) with HCT-15 colon; -82.7% (active) with HT29 colon; 57.9% with SNB-75 CNS; -29.7% (active) with SNB-19 CNS; -89.7% (active) with U251 CNS; 20.5% in the assay with PC-3 prostate. For the same compound, the growth is 39.4% in the assay with SK-MEL-5 melanoma; -76.6% (active) with UACC-62 melanoma; -90.5% (active) in the assay on LOX IMVI melanoma; 90.8% with SK-MEL-28 melanoma; 90.5% in the assay with SK-MEL-2 melanoma; -35.8% (active) with EKVX NSCLC. Also, the growth is -49.4% (active) with SN12C renal; -80.6% (active) in the assay on UO-31 renal; -17.7% (active) in the assay with TK-10 renal; -91.8% (active) with ACHN renal; -91.8% (active) in the assay on CAKI-1 renal; -13% (active) in the assay with A498 renal. Also, the growth was -23% (active) in the assay on CCRF-CEM leukemia and -41.5% (active) with MOLT-4 leukemia.

Consider `COc1cnc2c(c1)C(=O)c1c-2n(CCCN2CCC(N)CC2)c(=O)c2cc([N+](=O)[O-])ccc12`, for which the growth is 49% in the assay with HCT-15 colon; 36.5% in the assay with HT29 colon; 60.9% in the assay with SNB-75 CNS; 39.8% in the assay on SNB-19 CNS; 39.4% in the assay on U251 CNS; 40.7% in the assay with PC-3 prostate. Besides, the growth in the assay with SK-MEL-5 melanoma is 72.4%; with UACC-62 melanoma it was 49.8%; in the assay with LOX IMVI melanoma, 21.2%; in the assay on SK-MEL-28 melanoma, 116%; in the assay with SK-MEL-2 melanoma, 109%; in the assay with EKVX NSCLC, 75.7%. Further, the growth in the assay on SN12C renal is 21.6%; in the assay with UO-31 renal, 63.7%; in the assay with TK-10 renal it was 82.6%; in the assay on ACHN renal, 19.8%; in the assay with CAKI-1 renal it was 45.2%; with A498 renal it was 62.6%. Further, the growth was 1.69% (active) in the assay on CCRF-CEM leukemia and 0.263% (active) in the assay on MOLT-4 leukemia.

Regarding `CCNCCNc1cc(-c2ccc(Cl)c(Cl)c2)c(C#N)c2nc3ccccc3n12`, the growth was -84% (active) in the assay with HCT-15 colon; -87.3% (active) with HT29 colon; -88.4% (active) in the assay with SNB-75 CNS; -74.2% (active) with SNB-19 CNS; -95.5% (active) with U251 CNS; -83% (active) in the assay with PC-3 prostate. The growth in the assay with SK-MEL-5 melanoma is -93.5% (active); in the assay on UACC-62 melanoma, -74.2% (active); in the assay with LOX IMVI melanoma, -93.4% (active); in the assay on SK-MEL-28 melanoma, -81% (active); in the assay with SK-MEL-2 melanoma, -83.1% (active); in the assay with EKVX NSCLC, -80% (active). The growth in the assay with SN12C renal is -68.9% (active); with UO-31 renal, -84% (active); in the assay on TK-10 renal, -84.3% (active); in the assay with ACHN renal it was -90.5% (active); with CAKI-1 renal, -95.4% (active); in the assay on A498 renal it was -76.6% (active). Also, the figures for the growth in the assay on CCRF-CEM leukemia and in the assay on MOLT-4 leukemia were -30.3% (active) and -43.4% (active), respectively.

Consider `O=C(NCCO)Nc1ccc(-c2nc(N3CCOCC3)c3cccn3n2)cc1`, for which the growth is 11.5% with HCT-15 colon; 14.4% in the assay with HT29 colon; -31.9% (active) in the assay with SNB-75 CNS; 18.3% in the assay with SNB-19 CNS; 18.3% with U251 CNS; 9.72% (active) in the assay on PC-3 prostate. Also, the growth with SK-MEL-5 melanoma was -27.6% (active); in the assay with UACC-62 melanoma it was -37.7% (active); in the assay on LOX IMVI melanoma, 4.86% (active); in the assay with SK-MEL-28 melanoma it was -7.13% (active); with SK-MEL-2 melanoma, -9.19% (active); in the assay with EKVX NSCLC, 3.13% (active). Moreover, the growth with SN12C renal is 5.36% (active); with UO-31 renal, -18.2% (active); in the assay with TK-10 renal, -23.5% (active); with ACHN renal, 9.2% (active); in the assay on CAKI-1 renal it was 9.37% (active); in the assay on CCRF-CEM leukemia it was 27.4%. Also, in the assay with MOLT-4 leukemia, the growth was 16.2%.
